What all share (test): NCI-60 one-dose screen, 48 h (100 = growth as untreated, 0 = no growth, -100 = all killed)
For assay [1], the system named is SK-MEL-2 melanoma. The settings on record: 10 µM unless noted.
The test system of assay [2] is EKVX NSCLC. The settings on record: 10 µM unless noted.
The test system of assay [3] is SN12C renal. As to conditions: 10 µM unless noted.
Assay [4] deals with UO-31 renal. The settings on record: 10 µM unless noted.
In assay [5] the test system is ACHN renal. The settings on record: 10 µM unless noted.
The test system of assay [6] is CAKI-1 renal. As to conditions: 10 µM.
For assay [7], the system named is A498 renal. As to conditions: 10 µM unless noted.
Assay [8] has as its system CCRF-CEM leukemia. As to conditions: 10 µM unless noted.
In assay [9] the test system is MOLT-4 leukemia. As to conditions: 10 µM unless noted.
Assay [10] concerns SR leukemia. The settings on record: 10 µM unless noted.
Assay [11] concerns RPMI-8226 leukemia. As to conditions: 10 µM unless noted.
The test system of assay [12] is OVCAR-8 ovarian. As to conditions: 10 µM unless noted.
Assay [13] has as its system OVCAR-5 ovarian. The settings on record: 10 µM unless noted.
The test system of assay [14] is OVCAR-4 ovarian. As to conditions: 10 µM unless noted.
The subject of assay [15] is SK-OV-3 ovarian. As to conditions: 10 µM unless noted.
In assay [16] the test system is IGROV1 ovarian. As to conditions: 10 µM unless noted.
In assay [17] the test system is OVCAR-3 ovarian. As to conditions: 10 µM unless noted.
Assay [18] has as its system HS 578T breast. As to conditions: 10 µM unless noted.
Assay [19] relates to NCI/ADR-RES ovarian. As to conditions: 10 µM unless noted.

Molecules are shown by their SMILES. The panel holds about 83,000 compounds, 20% with a hit somewhere; the sample as a whole holds those more often.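 Growth was measured after 48 h exposure to one concentration of compound in 96-well plates. Values under 10 count as active.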 Values without a mark were called inactive. The source made the active and inactive calls.

As for `COc1ccc(-c2nn(-c3cccc(Cl)c3)cc2-c2cc(-c3ccc(Br)cc3)[nH]c(=O)c2C#N)cc1`, the growth was 122% in [1]; 88.4% in assay [2]; 67.9% in assay [3]; 87.3% in assay [4]; 91.8% in [5]; 82.9% in [6]. In addition, the growth is 102% in assay [7]; 75.4% in [8]; 76% in assay [9]; 35.6% in [10]; 75% in assay [11]; 77.9% in assay [12]. Besides, the growth is 105% in [13]; -34% (active) in assay [14]; 89.1% in assay [15]; 92.9% in [16]; 68% in assay [17]; 33% in [18]. In addition, the growth in [19] was 65%.
Consider `O=C(O)c1cccc2oc(-c3ccccc3O)nc12`, for which the growth in assay [1] is 71.2%; in [2], 45%; in [3], 57.5%; in assay [4] it was 54.3%; in assay [5], 57.9%; in [6], 42.3%. Moreover, the growth in [7] was 47.8%; in assay [8], 31.3%; in [9], 66.4%; in [10] it was 47.6%; in assay [11], 50.4%; in assay [12], 31.9%. The growth in assay [13] was 74.7%; in assay [14] it was 20.8%; in assay [15], 58.4%; in assay [16], 60.5%; in assay [17], 15.5%; in [18], 80.4%. Further, the growth in assay [19] is 19.8%.
On to `O=S(=O)(Nc1cccc2cc(OS(=O)(=O)c3ccccc3)ccc12)c1ccccc1`, for which the growth in [1] is 66.9%; in assay [2] it was 64%; in [3], 70.1%; in [4], 59.7%; in [5], 85.1%; in assay [6] it was 71.4%. In addition, the growth is 48.6% in assay [7]; 61.9% in assay [8]; 43.3% in assay [9]; 25.5% in [10]; 62.1% in [11]; 75.2% in [12]. Moreover, the growth in [13] is 91%; in assay [14] it was 71.3%; in assay [15], 61.8%; in assay [16], 72.5%; in [17], 66.1%; in [18], 57.3%. For the same compound, the growth in assay [19] was 46.2%.
For the compound `O=S(=O)(CCN1CCOCC1)Nc1cncc(-c2ccc3ncnc(Nc4ccc(F)c(Cl)c4)c3c2)c1`, the growth was 81.5% in [1]; 44.7% in assay [2]; 66.7% in [3]; 51.9% in [4]; 45.2% in [5]; 72.3% in assay [6]. Moreover, the growth in assay [7] was 73.1%; in assay [8], 57.1%; in assay [9], 71.7%; in assay [10], 90%; in assay [11], 82.4%; in [12] it was 72.8%. Further, the growth in assay [13] was 69.3%; in [14], 82.2%; in assay [15], 33.5%; in assay [16], 10.8%; in assay [17] it was 50.6%; in assay [18] it was 37%. In addition, the growth in assay [19] was 87.3%.
Take `O=C(Nc1cccc(-n2ccc3c(NC(=O)c4ccccc4)ncnc32)c1)Nc1ccc(Cl)c(C(F)(F)F)c1`: the growth in assay [1] is -8.08% (active); in [2], 32.1%; in assay [3] it was 40.9%; in assay [4], 43.5%; in assay [5] it was 25.5%; in assay [6] it was 18.1%. Also, the growth was 42.9% in assay [7]; 16.4% in [8]; 15.8% in assay [9]; 17.7% in [10]; 16.2% in [11]; 25.9% in [12]. Also, the growth is 48.1% in assay [13]; 64.4% in assay [14]; 52.2% in assay [15]; 32.5% in assay [16]; 26.1% in [17]; 34.8% in assay [19].
In the case of `O=C1c2ccccc2OC=C(c2ccccc2)N1CCCCN1CCCCC1`, the growth in assay [1] is 69%; in [2] it was 39.5%; in [3], 20.4%; in assay [4], 85.8%; in assay [5] it was 104%; in assay [6] it was 101%. Also, the growth in assay [7] was 87.1%; in assay [8], 43.9%; in assay [9], 60.6%; in assay [10], 65.2%; in assay [11] it was 23.6%; in [12] it was 51.7%. Also, the growth was 101% in [13]; 58.7% in assay [14]; 13.2% in assay [15]; 73.7% in assay [16]; 63.6% in [17]; 75.1% in assay [18]. Further, the growth in assay [19] is 88.8%.
Turning to `NC(=O)C1=C[C@H]2[C@H]3C=C[C@@]2(O)C(=O)O[C@@H]3O1`, the growth in [1] was 42.4%; in assay [2], 63.2%; in assay [3], 57.6%; in assay [4], 54.5%; in [5], 44%; in assay [6], 46.5%. The growth in [7] is 81.3%; in assay [8], 26.9%; in [9] it was 42.3%; in assay [10], 50.7%; in assay [11] it was 61.8%; in assay [12] it was 48.8%. In addition, the growth in [13] is 101%; in [14], 29.9%; in assay [15], 86.6%; in assay [16], 50.9%; in assay [17], 16.8%; in [18], 83.5%. Also, the growth in assay [19] was 75.3%.
In the case of `CCN(CC)CCN1C(=O)c2c(c3c4ccccc4[nH]c3c3[nH]c4ccccc4c23)C1=O`, the growth is 101% in assay [1]; 80.3% in assay [2]; 79.1% in [3]; 71.3% in [4]; 62% in assay [5]; 87.9% in assay [6]. Moreover, the growth in [7] was 67.7%; in assay [8] it was 78.8%; in assay [9], 34.8%; in assay [10], 4.92% (active); in [11], 74.9%; in assay [12], 78.5%. Moreover, the growth in assay [13] is 88.7%; in assay [14] it was 72%; in [15], 83.1%; in assay [16] it was 83.3%; in [17] it was 95.4%; in assay [18], 86.7%. In addition, the growth in assay [19] was 71.3%.

The values are drawn from PubChem BioAssay (NCI).
